Over roughly 1,000 compounds, “relative growth recovery (pomalidomide 10 uM = 100%, DMSO = 0%)” has its median near -1.6; the highest 2% begin near 21. Shown is part of a subset that was picked to be rich in the highest values.
Tested on: HEK293FT dCK*-IKZF1
Assay: relative growth recovery (pomalidomide 10 uM = 100%, DMSO = 0%); higher = more growth rescue (IKZF1 fusion degradation)
Conditions: compound concentration: 5 uM; AraC concentration: 0.3 uM; overnight pretreatment + 4 days AraC
Protocol: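 Growth recovery screen of the molecular-glue-like (Specs) library. HEK293FT cells expressing a dCK*-IKZF1 fusion (primary) or dCK* alone (counter) were pretreated overnight with compound at 5 uM, then given 0.3 uM AraC for 4 days. Hoechst nuclei were counted by imaging. Primary: normalised to pomalidomide (100%) and DMSO (0%), mean of 2 replicates. Counter: normalised to no-AraC (100%) and AraC+DMSO (0%), single replicate.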

Structure (SMILES) | relative growth recovery [%]
COc1cc(NS(=O)(=O)c2ccc(NC(=O)c3ccccc3C(=O)O)cc2)nc(OC)n1 | -4.23
Cc1csc(Nc2cccc(C3CCN(C(=O)Cn4nc(C)cc4C)CC3)n2)n1 | 16.9
Nc1ccc(Oc2ccc3c(c2)C(=O)N(CCO)C3=O)cc1 | 2.76
O=C(CN1CCC(c2cccc(Nc3nccs3)n2)CC1)Nc1ccc(F)cc1 | 9.19
Cc1ccc(Nc2nc(-c3sc(NC(=O)c4ccccc4)nc3C)cs2)nc1 | 111
COc1ccccc1CCC(=O)N1CCOC(c2cccc(Nc3ncc(C)s3)n2)C1 (stereo not given) | 10.8
Cc1csc(Nc2cccc(C3CN(C(=O)CCCc4ccc(F)cc4)CCO3)n2)n1 (stereo not given) | 25.2
Cc1ccc(C)c2c1[nH]c1nc(SCC(=O)Nc3cccc(F)c3)nnc12 | -2.81
CCC(Oc1ccccc1)C(=O)Nc1ccc(S(=O)(=O)Nc2ncccn2)cc1 (stereo not given) | 78.9
Cc1cc(NS(=O)(=O)c2ccc(NC(=O)c3cccnc3)cc2)nc(C)n1 | 1.28
Cn1nccc1/C=C/C(=O)N1CCC(c2cc3ccccc3c(Nc3nccs3)n2)CC1 | -16.9
COc1cc(NS(=O)(=O)c2ccc(NC(=O)C3CC3)cc2)nc(OC)n1 | -1.71
CC(C)Nc1nc(NC(C)C)nc(NS(=O)(=O)c2ccc(N)cc2)n1 | -1.87
O=C(/C=C/c1ccccc1)N1CCCC(c2csc(Nc3ccccn3)n2)C1 (stereo not given) | 31.2
Cn1nccc1/C=C/C(=O)N1CCCC(c2cc3ccccc3c(Nc3nccs3)n2)C1 (stereo not given) | -10.2
Cc1cccc(C)c1OCC(=O)Nc1ccc(S(=O)(=O)Nc2ncccn2)cc1 | 1.77
CC(=O)N1CCC(Cc2cccc(Nc3nc(C)cs3)n2)CC1 | 10.6
CC(C)N(C(=O)CN1CCOC(c2cccc(Nc3nccs3)n2)C1)C1CCCCC1 (stereo not given) | -2.24
Cc1cnc(Nc2cccc(C3CCCN3C(=O)c3nccc4ccccc34)n2)s1 (stereo not given) | 2.39
Cc1cnc(C(=O)N2CCCC2c2cccc(Nc3nc(C)c(C)s3)n2)cn1 (stereo not given) | 4.79

Structure (SMILES) | relative growth recovery [%]
Cc1cccc(Nc2nc(-c3sc(NC(=O)c4ccccc4)nc3C)cs2)n1 | 121
COc1cccc(OC)c1C(=O)N1CCOC(c2cccc(Nc3nc(C)cs3)n2)C1 (stereo not given) | 7.41
COc1ccccc1OCC(=O)Nc1ccc(S(=O)(=O)Nc2ncccn2)cc1 | 1.59
Cc1csc(Nc2cccc(C3CCCN3C(=O)CCOc3ccccc3C)n2)n1 (stereo not given) | 11.5
COCCC(=O)N1CCC(c2cccc(Nc3nc(C)c(C)s3)n2)CC1 | 9.99
Cc1cc(C)nc(NS(=O)(=O)c2ccc(NC(=O)c3ccccc3I)cc2)n1 | -0.26
COc1ccc(Cl)c2c1[nH]c1nc(SCC(=O)Nc3ccc(Cl)cc3)nnc12 | 2.88
COc1ccc(NC(=O)CN2CCC(c3cccc(Nc4ncc(C)s4)n3)CC2)cc1 | -11
COCC(=O)N1CCC(c2cccc(Nc3ncc(C)s3)n2)CC1 | -19.4
COc1ccc(C(=O)Nc2ccc(S(=O)(=O)Nc3ccccn3)cc2)cc1 | -5.12
Cc1csc(Nc2cccc(C3CCN(C(=O)c4nccc5ccccc45)CC3)n2)n1 | -0.34
CCC(Oc1ccccc1)C(=O)Nc1ccc(S(=O)(=O)Nc2nc(C)cc(C)n2)cc1 (stereo not given) | -3.29
Cc1csc(Nc2cccc(C3CCCN3C(=O)CO)n2)n1 (stereo not given) | 1.4
Nc1ccc(Oc2ccc3c(c2)C(=O)N(c2ccccc2)C3=O)cc1 | 2.54
O=[N+]([O-])c1ccc(S(=O)(=O)Nc2nc3ccccc3nc2Nc2ccccc2)cc1 | 8.16
O=C(O)CCCNc1cccc2c1C(=O)N(C1CCC(=O)NC1=O)C2=O (stereo not given) | 3.32
CCCOc1ccc(C(=O)Nc2ccc(S(=O)(=O)Nc3nc(C)cc(C)n3)cc2)cc1 | -2.85
Cc1cnc(Nc2cccc(C3CN(C(=O)CC4CCCCC4)CCO3)n2)s1 (stereo not given) | -11.7
O=C(C1CCCCC1)N1CCOC(c2cccc(Nc3ncc(Cc4ccccc4)s3)n2)C1 (stereo not given) | 2.33
Cc1csc(Nc2cccc(C3CCCN3C(=O)CCCc3ccc(F)cc3)n2)n1 (stereo not given) | 0.885

Structure (SMILES) | relative growth recovery [%]
Cc1ccc2[nH]c3nc(SCC(=O)Nc4ccc(C)c(Cl)c4)nnc3c2c1 | -24.6
Cc1cnc(NC(=O)CN2CCC(c3cccc(Nc4nc(C)c(C)s4)n3)CC2)s1 | 30.3
Cc1cc(C)nc(NS(=O)(=O)c2ccc(NC(=O)CSc3nc4c(cc3C#N)CCCCC4)cc2)n1 | -5.67
O=C(c1cccc2ncccc12)N1CCOC(c2cccc(Nc3nccs3)n2)C1 (stereo not given) | -7.12
Cc1nc(Nc2cccc(C3CCCN3C(=O)c3ccc(=O)n(C)n3)n2)sc1C (stereo not given) | 5.83
Cc1cccc(C(=O)Nc2ccc(S(=O)(=O)Nc3nc(C)cc(C)n3)cc2)c1 | 4.85
CC(=O)N1CCCCC1c1csc(Nc2ccccn2)n1 (stereo not given) | 1.36
Cc1cnc(Nc2cccc(C3CCN(C(=O)C4(NC(=O)C(C)(C)C)CCCCC4)CC3)n2)s1 | -12.6
COc1ccc(OCCCC(=O)Nc2ccc(S(=O)(=O)Nc3ncccn3)cc2)cc1 | -3.56
Cc1cc(C)nc(NS(=O)(=O)c2ccc(/N=C3/NC(=O)CS3)cc2)n1 | -0.9
Cc1cc(C)nc(NS(=O)(=O)c2ccc(NC(=O)c3ccc(S(=O)(=O)N(C)C)cc3)cc2)n1 | -5.78
COC(C)(C)C(=O)N1CCCC(c2csc(Nc3ccc(C)cn3)n2)C1 (stereo not given) | 15.9
Cc1cnc(Nc2cccc(C(C(=O)N(C)C)C3CCN(C(=O)C4CCCCC4)CC3)n2)s1 (stereo not given) | 1.65
Cc1cnc(Nc2cccc(C3CCN(C(=O)C4(N)CCCCC4)CC3)n2)s1 | -17.6
CCCc1cnc(Nc2cccc(C3CCN(C(=O)CN)CC3)n2)s1 | -15.8
COc1ccccc1CCC(=O)N1CCC(c2cccc(Nc3ncc(C)s3)n2)CC1 | 19
Cc1csc(Nc2cccc(C3CN(C(=O)CCC4CCCC4)CCO3)n2)n1 (stereo not given) | 21
CCCc1cnc(Nc2cccc(C3CCN(C(=O)Cn4c(CC(C)C)nc5ccccc54)CC3)n2)s1 | -2.13
O=C(CSc1nnc2c(n1)[nH]c1ccccc12)Nc1ccc(F)cc1 | 7.2
Cc1cnc(Nc2cccc(C3CCCN3C(=O)Cn3cnc4ccccc43)n2)s1 (stereo not given) | -19.5

Reference: the supplement of paper PMC12340641
